LYPLA1 inh = LYPLA1 (human) inhibition in PME1 counter-screen; hit rate 0.16% among 320,000; inhibition, % at 5.9 µM; recombinant LYPLA1, FP-Rh probe fluorescence polarization;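 active = inhibition above the mean of all tested compounds plus 3 SD, set per campaign, cut at about 14% in these data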;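 note: inhibitors block serine hydrolase probe labeling of LYPLA1 so polarization falls; 0% = enzyme with DMSO and 100% = wells lacking LYPLA1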
PREPL inhibitor = human PREPL enzyme inhibition. Q4J6C6. recombinant PREPL, fluorescence polarization activity-based probe. inhibition, % at 5.96 µM. hit rate 0.68% among 320,000;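 note: 0% = enzyme with DMSO and 100% = wells lacking enzyme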
Rin1-Abl PPI inh = human Rin1-Abl interaction inhibition | P00519+Q13671 | TR-FRET Rin1/Abl binding, biochemical | inhibition, % at 7.35 µM | hit rate 0.4% among 360,000 | AID 588664; in the data active = inhibition above about 5%, passing the limit was not always enough
p97 inhibitor = blocks human p97 ATPase activity. P55072. recombinant p97 ATPase, Kinase-Glo ATP luminescence, 3 h. inhibition, % at 8 µM. hit rate 0.42% among 220,000; in the data active = inhibition above about 15%;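 note: 0% = DMSO vehicle and 100% = wells lacking enzyme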
Hck-Nef inh = blocks Nef-activated human Hck kinase; P08631; Recombinant Hck-YEEI plus Nef, Z-Lyte FRET kinase assay; inhibition, % at 20 µM; AID 463187; hit rate 0.68% among 220,000;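 active = Hck-Nef kinase inhibition above about 50%, limit read from the data; inactive = inhibition below that limit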;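 note: 0% = DMSO with Hck plus Nef and 100% = Hck alone without Nef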
LYPLA2 inh = counter-screen for PME1 inhibitors: inhibitors of human LYPLA2; recombinant LYPLA2, FP-Rh probe fluorescence polarization; O95372; inhibition, % at 5.9 µM; hit rate 0.38% among 320,000;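 active = inhibition above the screen-wide mean plus 3 SD, limit set per campaign, cut at about 26% in these data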;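 note: 0% = LYPLA2 with DMSO and 100% = wells lacking LYPLA2 enzyme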
PREPL confirm = confirmation of human PREPL enzyme inhibitors | shares compounds with PREPL inhibitor | inhibition, % at 5.96 µM | hit rate 67% among 2,000 | AID 2803 | recombinant PREPL, fluorescence polarization activity probe;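 note: 0% = protein with DMSO and 100% = wells lacking protein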
An asterisk follows results filed as active; ! = a repeat was not active. Compounds with a hit are over-represented: about 1.7% of the library has one in this group of screens. Cut-off read from the data, not from the text of the source, unless noted: active = inhibition above about 43%; inactive = the rest.

What do the screens show for `O=C(CCn1c(=O)c2cccn2c2cccnc21)NCCCN1CCN(c2ccc(F)cc2)CC1`?
Rin1-Abl PPI inh: -2

Results for CN(C)CCCNc1cc(C(C)(C)C)nc2c(-c3ccccc3)cnn12 ?
LYPLA1 inh: 2; PREPL inhibitor: 67*; Rin1-Abl PPI inh: 0; p97 inhibitor: -3; Hck-Nef inh: 9; LYPLA2 inh: 1; PREPL confirm: 61*

Results for Cc1ccccc1OCC(O)Cn1c(=N)n(CCN2CCOCC2)c2ccccc21 (stereo not given) ?
LYPLA1 inh: 3; PREPL inhibitor: 56*; Rin1-Abl PPI inh: 3; p97 inhibitor: 4; Hck-Nef inh: 8; LYPLA2 inh: 2; PREPL confirm: 45*!

How did COc1ccc(NC(=O)COC(=O)CC2Sc3ccccc3NC2=O)cc1 (stereo not given) do in these assays?
Rin1-Abl PPI inh: 1

Results for CCc1ccccc1NC(=O)CC1SCCNC1=O (stereo not given) ?
LYPLA1 inh: -1; PREPL inhibitor: -9; Rin1-Abl PPI inh: 6; p97 inhibitor: 3; Hck-Nef inh: 17; LYPLA2 inh: 0

How did O=c1cc(-c2ccc(O)c(O)c2)oc2c1ccc1ccccc12 do in these assays?
LYPLA1 inh: -10; PREPL inhibitor: 52*; Rin1-Abl PPI inh: 4; LYPLA2 inh: -10; PREPL confirm: 33

What do the screens show for `CC(=N)c1c(O)cc(C)oc1=O`?
Rin1-Abl PPI inh: 0

Results for COc1cccc(C(=O)Nc2ccc3nc(N4CCN(c5ncccn5)CC4)cc(C)c3c2)c1OC ?
LYPLA1 inh: 13; PREPL inhibitor: -2; p97 inhibitor: 0; Hck-Nef inh: 34; LYPLA2 inh: 8

Results for O=C(Nc1ccccc1N1CCCC1)c1cccc(-c2cc3ccccc3oc2=O)c1 ?
LYPLA1 inh: -3; PREPL inhibitor: 45*; Rin1-Abl PPI inh: 2; p97 inhibitor: -2; Hck-Nef inh: 4; LYPLA2 inh: 1; PREPL confirm: 32

Results for O=c1[nH][nH]c2cc([N+](=O)[O-])ccc12 ?
Rin1-Abl PPI inh: -6

How did O=C(O)c1ccccc1Nc1ccccc1 do in these assays?
LYPLA1 inh: 3; PREPL inhibitor: 4; Rin1-Abl PPI inh: 4; LYPLA2 inh: 3

Results for CN1CCN(C(=O)C2=C[C@@H](c3ccccc3)C[C@@H](OCc3ccc(CO)cc3)O2)CC1 ?
LYPLA1 inh: -2; PREPL inhibitor: 46*; Rin1-Abl PPI inh: 3; p97 inhibitor: 1; Hck-Nef inh: -5; LYPLA2 inh: -2; PREPL confirm: 49*

How did Cc1csc2c(=O)sc(NC(=O)c3ccco3)nc12 do in these assays?
LYPLA1 inh: 0; PREPL inhibitor: -4; Rin1-Abl PPI inh: -1; p97 inhibitor: 11; Hck-Nef inh: 13; LYPLA2 inh: -2

How did O=C(Nc1ccc2c(c1)OCO2)c1ccc([N+](=O)[O-])cc1[N+](=O)[O-] do in these assays?
LYPLA1 inh: -4; PREPL inhibitor: 23; Rin1-Abl PPI inh: 0; LYPLA2 inh: 11

Results for CCOCc1nnc(NC(=O)CS(=O)(=O)c2ccc(C)cc2)s1 ?
LYPLA1 inh: 1; PREPL inhibitor: -6; Rin1-Abl PPI inh: 1; LYPLA2 inh: -2

What do the screens show for `Cc1ccc(NC(=O)c2ccc3c(c2)N(CC(=O)N2CCCCC2)C(=O)C(C)(C)O3)cc1`?
LYPLA1 inh: 1; PREPL inhibitor: 48*; Rin1-Abl PPI inh: -3; p97 inhibitor: -4; Hck-Nef inh: 2; LYPLA2 inh: 9; PREPL confirm: 40

How did CCOC(=O)C1CCCN(C(=O)c2ccc(Cn3c(=S)[nH]c4cc(C(=O)OC)ccc4c3=O)cc2)C1 (stereo not given) do in these assays?
LYPLA1 inh: 0; PREPL inhibitor: 1; Rin1-Abl PPI inh: 2; p97 inhibitor: -2; Hck-Nef inh: 23; LYPLA2 inh: 7

How did Cn1cncc1C#Cc1c(C=O)[nH]c2ccccc12 do in these assays?
LYPLA1 inh: 0; PREPL inhibitor: 12; Rin1-Abl PPI inh: 2; LYPLA2 inh: 2

Bioassay records as filed in PubChem BioAssay.
